Experimental data reported in PubChem BioAssay (NCATS).
Results filed as inconclusive are left out. Activity calls are given as the source filed them. Unless noted, calls follow the shape of the dose curve; as a rule, active = well fitted curve in the direction sought with a large enough effect; inconclusive = small, poorly fitted or top-dose-only effect, or another doubt; inactive = no such curve, though single readings can be large; an effect the other way counts as inactive or inconclusive.

Assays:
[1] = Cell Viability - BJ (AID 421; calls by dose curve;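 also: potency is read from the fitted curve at half-maximal effect; cells exposed to compound for 40 hours at 37 °C before readout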); conditions: BJ fibroblast viability, qHTS
In short: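 Cytotoxicity as drop in intracellular ATP (CellTiter-Glo, 20 min RT) after 40 hr compound exposure of BJ fibroblasts at 37 °C. Titrations scaled between DMSO and 100 uM tamoxifen, Hill-fitted for AC50.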

[2] = Cell Viability - Mesenchymal (AID 546); conditions: mesenchymal cells viability, qHTS; series mostly up to 91.7 µM;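 also: cells exposed to compound for 40 hours before reading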
In short: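 Human kidney mesenchymal cells from normal renal glomeruli, 1000 cells/well, rested 5 hr at 37 °C, then treated 40 hr at 37 °C in complete medium. Cellular ATP read by CellTiter-Glo luminescence; AC50 from Hill-equation fits.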

[3] = Cellular Toxicity (caspase-3) HepG2 (AID 654); conditions: HepG2 caspase-3 activation, luminescence, 0% = DMSO only, 100% = tamoxifen; series mostly up to 92.2 µM;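 also: cells exposed to compound for 16 hours before reading; 0% = DMSO alone and 100% = caspase signal from 100 µM tamoxifen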
In short: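 HepG2 cells (1500/well) were treated 16 h at 37 °C in complete medium, then caspase 3/7 activity was read by Caspase-Glo luminescence. Data were normalized to DMSO and 100 uM tamoxifen; AC50 came from Hill-equation fits of qHTS concentration-response.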

[4] = Cellular Toxicity (caspase-3) HUV-EC-C (AID 656); conditions: HUV-EC-C cells, caspase-3 activation (apoptosis), vehicle = 0, 100 µM tamoxifen = 100%; series mostly up to 92.2 µM
In short: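 Luminescent caspase-3/7 activation (aminoluciferin substrate cleavage) in HUV-EC-C cells after 16 hr compound exposure, 37°C. Signal normalized to DMSO basal and 100 uM tamoxifen as 100%; AC50 from concentration-response fitted with the Hill equation.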

[5] = Cellular Toxicity (caspase-3) BJ (AID 658); conditions: BJ fibroblasts, luminescence, normalized: DMSO 0%, staurosporine 100%; series mostly up to 91.7 µM
In short: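 BJ human foreskin fibroblasts, 1000 cells/well, treated 16 hours at 37 °C in complete medium; caspase 3/7 activity by Caspase-Glo luminescence after 1 hr at room temperature. Normalized to DMSO and 10 uM staurosporine; AC50 from Hill fits.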

[6] = Cellular Toxicity (caspase-3) MRC-5 (AID 659); conditions: MRC-5 cells, luminescence, normalized: DMSO 0%, 10 µM staurosporine 100%; series mostly up to 91.7 µM
In short: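 MRC-5 human normal lung fibroblasts, 1500 cells/well, treated 16 h at 37 °C in complete medium. Caspase 3/7 measured by Caspase-Glo luminescence after 1 h at room temperature. Normalized to DMSO and 10 uM staurosporine; AC50 from Hill fit.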

[7] = Cellular Toxicity (caspase-3) SK-N-SH (AID 661); conditions: SK-N-SH caspase-3 activation, qHTS; series mostly up to 91.7 µM
In short: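 Human SK-N-SH neuroblastoma cells, 1500/well, were exposed to compounds for 16 hours at 37 °C. Caspase-Glo 3/7 luminescence was normalized to DMSO (basal) and 10 uM staurosporine (100%), and AC50 came from a Hill fit.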

[8] = Cellular Toxicity (caspase-3) Hek293 (AID 664); conditions: HEK293 caspase-3 activation, DMSO = 0%, 100 µM tamoxifen = 100%; at 92.2 µM (top of the series);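 also: cells exposed to compound for 16 h at 37 °C before readout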
In short: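 HEK293 cells in complete medium treated 16 h at 37 °C, then Caspase-Glo 3/7 luminescence read after 20 min at room temperature. Normalized to DMSO and 100 uM tamoxifen; AC50 from Hill fit of concentration-response.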

[9] = MultiTox-Fluor Cytotoxicity Assay - LYMP1-001 - Dead Cells (AID 946); conditions: LYMP1-001 lymphoblastoid cells, dead-cell protease fluorescence; series mostly up to 92.2 µM
In short: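 Cytotoxicity as increased dead-cell protease fluorescence (bis-AAF-R110, 485/520 nm), read 60 min after MultiTox-Fluor reagent. Human lymphoblastoid line exposed 16 h; Hill-fitted AC50, with DMSO as 0% and 15 uM tetraoctylammonium bromide as 100%.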

[10] = Cell Viability - LYMP1-002 - Assay at 16 hr (AID 948); conditions: LYMP1-002 lymphoblastoid cell viability; series mostly up to 92.2 µM;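 also: 0% = DMSO alone and full effect = 92 µM tetraoctylammonium bromide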
In short: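 LYMP1-002 human lymphoblastoid cells, 2500/well; 5 hr 37 C; cpd 16 hr 37 C; CellTiter-Glo 30 min RT; luminescence (ATP). Concentration-response, Hill-fit AC50. Pos ctrl tetraoctylammonium bromide.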

[11] = MultiTox-Fluor Cytotoxicity Assay - LYMP1-002 - Live Cells (AID 955); conditions: LYMP1-002 lymphoblastoid live-cell protease fluorescence viability; series mostly up to 46.1 µM; also: % is scaled to controls: 0 for no effect and ±100 for the full control effect
In short: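 Human lymphoblastoid LYMP1-002 cells, 2500/well, treated 16 h at 37 C in complete medium. Live-cell protease activity via GF-AFC fluorescence (Ex/Em 405/510) after 60 min reagent incubation; AC50 from Hill fits.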

[12] = MultiTox-Fluor Cytotoxicity Assay - LYMP1-003 - Dead Cells (AID 961); conditions: LYMP1-003 lymphoblastoid cells, dead-cell protease fluorescence; series mostly up to 92.2 µM; also: nearly all actives have a fitted effect of over 70% in size
In short: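 Dead-cell protease release, detected as bis-AAF-R110 fluorescence at 485/520 nm, was measured in LYMP1-003 cells after 16 h compound treatment at 37 C. AC50 values came from Hill-modeled qHTS curves normalized to DMSO (0%) and 15 uM tetraoctylammonium bromide (100%).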

[13] = MultiTox-Fluor Cytotoxicity Assay - LYMP1-003 - Live Cells (AID 962); conditions: LYMP1-003 lymphoblastoid cells, MultiTox-Fluor live-cell protease fluorescence; series mostly up to 92.2 µM;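 also: 0% = DMSO only and full loss = 92 µM tetraoctylammonium bromide; cytotoxic hits lower the live-cell protease signal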
In short: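 LYMP1-003 lymphoblastoid cells, 2500/well in complete medium, treated 16 h at 37 C; live-cell protease cleavage of GF-AFC read by fluorescence (Ex/Em 405/510) after 60 min reagent; AC50 from Hill fits of concentration-response.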

[14] = Cell Viability - LYMP1-003 - Assay at 24 hr (AID 963); conditions: LYMP1-003 lymphoblastoid cell viability; series mostly up to 92.2 µM;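 also: plate controls were DMSO only for no effect and tetraoctylammonium bromide positive control for full effect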
In short: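 Human lymphoblastoid LYMP1-003 cells, 2500/well, treated 24 h at 37 C in complete medium. Viability read as intracellular ATP by CellTiter-Glo luminescence after 30 min at room temperature; AC50 from Hill-equation fits of qHTS concentration-response.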

[15] = Cell Viability - LYMP2-003 (AID 965); conditions: LYMP2-003 lymphoblastoid cell viability; series mostly up to 92.2 µM;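 also: cells exposed to compounds for 24 h before reading; 0% = DMSO only and full effect = 92 µM tetraoctylammonium bromide; nearly all actives have a fitted effect of over 50% in size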
In short: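 CellTiter-Glo luminescence (cellular ATP) after 24 h compound exposure at 37 C in complete medium; 2500 cells/well, 5 h settling beforehand. Concentration-response fitted to standard Hill equation for AC50. Tetraoctylammonium bromide served as positive control.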

[16] = Cell Viability - LYMP2-025 (AID 976); conditions: LYMP2-025 lymphoblastoid cell viability; series mostly up to 92.2 µM;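 also: plate controls were DMSO only for no effect and tetraoctylammonium bromide control for full effect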
In short: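 Human lymphoblastoid LYMP2-025 cells, 2500/well, exposed 24 h at 37 C in complete medium in 1536-well qHTS. Viability as cellular ATP by CellTiter-Glo luminescence; AC50 from Hill fits of concentration-response data.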

[17] = Cell Viability - LYMP2-016 (AID 984); conditions: LYMP2-016 lymphoblastoid cell viability, qHTS; series mostly up to 92.2 µM; also: % is scaled to controls: 0 for no effect and ±100 for the full control effect; nearly all actives have a fitted effect of over 55% in size
In short: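 qHTS, 1536-well: 2500 LYMP2-016 cells/well, 5 hr 37 C, compound added, 24 hr 37 C, CellTiter-Glo 30 min RT, luminescence. Tetraoctylammonium bromide positive control. AC50 via Hill fit.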

[18] = Cell Viability - LYMP2-026 (AID 989); conditions: LYMP2-026 lymphoblastoid cell viability, qHTS; series mostly up to 92.2 µM; also: % is scaled to controls: 0 for no effect and ±100 for the full control effect; nearly all actives have a fitted effect of over 50% in size
In short: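 Human lymphoblastoid LYMP2-026 cells, 2500/well, exposed to compound 24 h at 37 C in complete medium. Viability as intracellular ATP by CellTiter-Glo luminescence; AC50 from Hill fits of qHTS concentration-response.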

[19] = qHTS Assay for Identification of Small Molecule Inducers of Hypoxia Response (AID 2120; active = well fitted curve in the direction sought with a large enough effect in the signal ratio, with a control signal flat, not every such curve was filed as active; the % refers to the signal ratio; also: 0% is about no effect); conditions: hypoxia response reporter cells, beta-lactamase ratio readout; series mostly up to 104 µM
In short: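 HRE-bla ME-180 cells in Opti-MEM with 0.5% dialyzed FBS, pre-plated 4-5 h, then compound titration for 17 h at 37 degrees Celsius. CCF4 loaded 2.5 h at room temperature; 460/530 nm ratio gave %Activity and AC50 for induction.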

[20] = target: Peroxisome proliferator-activated receptor alpha (Homo sapiens) (UniProt Q07869); assay: qHTS assay for small molecule agonists of the peroxisome proliferator-activated receptor alpha (PPARalpha) signaling pathway (AID 651778); conditions: PathHunter PPARalpha complementation, chemiluminescence, 6 h; hits give high values; also: % of control where 0% means no effect
In short: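 Enzyme-fragment complementation assay in which ligand-bound PPARalpha translocates and forms an active enzyme that generates chemiluminescence. Cells were plated overnight, exposed to compound for 6 hr at 37 C, and then given detection reagent for 60 min at room temperature.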

Peroxisome proliferator-activated receptor alpha (Homo sapiens), sequence (Q07869 whole entry, looked up, the tested form may be a part): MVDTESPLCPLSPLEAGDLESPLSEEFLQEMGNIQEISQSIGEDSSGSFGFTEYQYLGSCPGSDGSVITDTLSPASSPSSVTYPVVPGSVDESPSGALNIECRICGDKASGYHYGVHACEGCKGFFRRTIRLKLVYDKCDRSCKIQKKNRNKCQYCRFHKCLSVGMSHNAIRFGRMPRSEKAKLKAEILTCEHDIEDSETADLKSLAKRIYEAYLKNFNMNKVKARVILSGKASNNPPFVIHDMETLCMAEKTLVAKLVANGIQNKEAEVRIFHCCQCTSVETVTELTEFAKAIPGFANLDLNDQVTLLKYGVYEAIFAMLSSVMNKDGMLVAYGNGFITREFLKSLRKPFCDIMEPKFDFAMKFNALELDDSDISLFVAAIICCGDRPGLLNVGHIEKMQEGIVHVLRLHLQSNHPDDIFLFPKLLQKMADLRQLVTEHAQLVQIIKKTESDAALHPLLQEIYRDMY

O=[N+]([O-])c1cccc(O)c1
inactive: Potency [1] > 92 µM | Potency [2] | outcome [3] | outcome [4] | outcome [5] | outcome [6] | Potency [7] | caspase-3 activation [8] 0.974% | outcome [9] | outcome [10] | outcome [11] | Potency [12] | outcome [13] | outcome [14] | Potency [15] | Potency [16] | Potency [17] | Potency [18] | Potency [19] | max response [20] -4.41%

O=C(O)CCl
inactive: Potency [1] > 92 µM | Potency [2] | outcome [3] | outcome [4] | outcome [5] | outcome [6] | Potency [7] | caspase-3 activation [8] -1.43% | outcome [9] | outcome [10] | outcome [11] | Potency [12] | outcome [13] | outcome [14] | Potency [15] | Potency [16] | Potency [17] | Potency [18] | Potency [19] | max response [20] -6.37%

Nc1ncc([N+](=O)[O-])s1
inactive: Potency [1] > 92 µM | Potency [2] | outcome [3] | outcome [4] | outcome [5] | outcome [6] | Potency [7] | caspase-3 activation [8] -1.64% | outcome [9] | outcome [10] | outcome [11] | Potency [12] | outcome [13] | outcome [14] | Potency [15] | Potency [16] | Potency [17] | Potency [18] | Potency [19] | max response [20] 7.02%

c1ccc2c(c1)CCNC2
inactive: Potency [1] > 92 µM | Potency [2] | outcome [3] | outcome [4] | outcome [5] | outcome [6] | Potency [7] | caspase-3 activation [8] -0.664% | outcome [9] | outcome [10] | outcome [11] | Potency [12] | outcome [13] | outcome [14] | Potency [15] | Potency [16] | Potency [17] | Potency [18] | Potency [19] | max response [20] 5.32%

[O-][Cl+2]([O-])O
inactive: Potency [1] > 92 µM | Potency [2] | outcome [3] | outcome [4] | outcome [5] | outcome [6] | Potency [7] | caspase-3 activation [8] -0.13% | outcome [9] | outcome [10] | outcome [11] | Potency [12] | outcome [13] | outcome [14] | Potency [15] | Potency [16] | Potency [17] | Potency [18] | Potency [19] | max response [20] -2.92%

Nc1ccc([N+](=O)[O-])cc1[N+](=O)[O-]
inactive: Potency [1] > 92 µM | Potency [2] | outcome [3] | outcome [4] | outcome [5] | outcome [6] | Potency [7] | caspase-3 activation [8] -0.459% | outcome [9] | outcome [10] | outcome [11] | Potency [12] | outcome [13] | outcome [14] | Potency [15] | Potency [16] | Potency [17] | Potency [18] | Potency [19] | max response [20] -8.48%
